High-throughput results: PubChem BioAssay, several laboratories
Bcl-xL primary: blocks human Bcl-xL binding to Bim BH3 peptide | GST-Bcl-xL / FITC-Bim BH3 peptide fluorescence polarization | inhibition, % at 10.9 µM | 320,000 compounds, 0.7% hits;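 active = inhibition above the mean of all tested compounds plus 3 SD, cutoff set per campaign, cut at about 30% in these data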;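 note: 0% = DMSO wells and 100% = unlabeled Bim-BH3 peptide competitor; inhibitors lower millipolarization by displacing the labeled peptide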
Target sequence (Q07817 whole entry, looked up): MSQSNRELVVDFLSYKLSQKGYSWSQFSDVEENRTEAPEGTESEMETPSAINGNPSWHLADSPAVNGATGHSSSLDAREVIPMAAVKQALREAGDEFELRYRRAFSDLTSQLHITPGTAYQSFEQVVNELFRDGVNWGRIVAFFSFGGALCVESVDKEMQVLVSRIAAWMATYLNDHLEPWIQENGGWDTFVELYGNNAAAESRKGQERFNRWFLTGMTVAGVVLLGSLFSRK
MEX-5 binding: C. elegans MEX-5 TCR-2 RNA binding activity | activity score (negative = inhibition of binding), % at 10 µM | MEX-5/FITC-TCR2 RNA binding, fluorescence polarization; stronger effect = lower value | Q9XUB2 | 300,000 compounds, 0.38% hits | AID 1832;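 active = inhibition past about -25% in most replicates, and total fluorescence under double the plate's negative control median, limit read from the data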;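 note: 0% = DMSO and -100% = 5 µM competing unlabeled TCR2 RNA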
MCL1-BIM inh: inhibitors of human MCL1 binding to BIM-BH3 peptide. GST-MCL1 / FITC-Bim-BH3 fluorescence polarization. inhibition, % at 10.9 µM. 320,000 compounds, 0.68% hits;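 active = inhibition above the mean inhibition of all tested compounds plus 3 SD, set per campaign, cut at about 40% in these data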;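 note: 0% = DMSO wells and 100% = unlabeled Bim-BH3 peptide control; higher means more loss of mP so more displacement of Bim peptide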
Target sequence (Q07820 whole entry, looked up): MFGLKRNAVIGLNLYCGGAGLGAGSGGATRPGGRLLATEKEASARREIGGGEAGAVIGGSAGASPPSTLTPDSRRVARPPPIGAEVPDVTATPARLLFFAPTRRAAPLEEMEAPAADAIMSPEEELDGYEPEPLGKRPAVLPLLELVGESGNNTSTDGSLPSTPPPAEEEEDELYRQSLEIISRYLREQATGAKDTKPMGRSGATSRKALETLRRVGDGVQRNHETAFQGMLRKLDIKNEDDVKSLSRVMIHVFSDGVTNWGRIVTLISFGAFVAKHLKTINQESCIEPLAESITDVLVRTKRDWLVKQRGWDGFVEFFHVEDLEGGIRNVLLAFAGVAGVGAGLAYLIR
CR mimetic SO: yeast age-related superoxide inhibition as caloric restriction mimetic. superoxide response (% of plate mean), % at 10 µM. 330,000 compounds, 0.18% hits. S. cerevisiae aged cells, superoxide DHE fluorescence; stronger effect = lower value;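 active = superoxide response under a set limit, about three screen SD below normal, cut at about 65% in these data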;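 note: yeast aged for seven days with compound at 30 °C before DHE staining; 100% = average MFI of all compound-treated wells on the plate with controls excluded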
GLD-1 RNA inh: GLD-1-TGE RNA interaction inhibition (C. elegans). 320,000 compounds, 0.44% hits. Q17339. purified GLD-1 + fluorescein TGE RNA, fluorescence polarization. inhibition, % at 5.96 µM. AID 2280;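 active = percent inhibition above a per-plate cutoff, the plate mean of test compounds plus 3 SD, cut at about 30% in these data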;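 note: 0% = DMSO wells with GLD-1 and probe and 100% = wells lacking GLD-1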
LANA-H2B inh: blocks KSHV LANA binding to histone H2A/H2B | cell-free LANA-H2A/H2B peptide, fluorescence polarization | 320,000 compounds, 0.6% hits | inhibition, % (test concentration not listed); in the data active = inhibition mostly above about 10%, no sharp cut-off; inactive = mostly below about 6.7%
* = called active by the depositor; u = inconclusive; x = no result shown. Rows were chosen to be rich in hits. Some 1.9% of all compounds tested hit in one or more screens of this group.

SMILES	Bcl-xL primary	MEX-5 binding	MCL1-BIM inh	CR mimetic SO	GLD-1 RNA inh	LANA-H2B inh
C[C@H](CO)N1C[C@H](C)[C@@H](CN(C)C(=O)Nc2ccc(C(F)(F)F)cc2)Oc2c(NC(=O)CCC(F)(F)F)cccc2C1=O	x	x	x	113	8	2
COc1ccc(C(Sc2ccccc2)c2ccccc2)cc1OC (stereo unspecified)	3	2	7	98	5	12*
C=CCNC(=S)N1CCN(Cc2ccccc2)CC1	9	-1	1	110	2	18*
O=c1oc2ccccc2c2c1ccc1ccccc12	x	x	x	84	x	x
C[C@H](CO)N1C[C@H](C)[C@@H](CN(C)C(=O)Nc2ccc(C(F)(F)F)cc2)Oc2c(NS(=O)(=O)c3cn(C)cn3)cccc2C1=O	x	x	x	104	11	2
CC(=O)Nc1ccccc1C(=O)C(=O)Nc1ccccc1	-2	-1	0	100	7	4.6*
CCc1nc2oc3ccc(C)cc3c(=O)c2cc1C(=O)OC	x	1	x	102	x	1
Cc1cc(NC(=O)c2cc(-c3ccccc3)on2)no1	-1	-1	-6	99	5	3
CC1(C)Cc2ccccc2C(C(Cc2ccccc2)C(N)=O)=N1 (stereo unspecified)	3	-1	5	99	9	6.5*
Cc1nc(CC(=O)NNS(=O)(=O)c2cccc(Cl)c2Cl)cs1	x	x	x	96	3	-2
O=C(CN1C(=O)/C(=C/c2ccccc2)SC1=S)N1CCN(CCc2ccccn2)CC1	3	-3	10	102	-3	-3
Cc1cc(C)c(S(=O)(=O)n2c([N+](=O)[O-])cnc2C)cc1C	5	3	-1	76	6	-3
Cc1ccccc1C(=O)N1CCC(C(=O)Nc2ccccn2)CC1	-2	3	-7	96	-11	x
Clc1cccc(Cl)c1/C=C/c1nc2ccccc2[nH]1	6	0	3	90	-1	11*
Cn1c(NCc2cccs2)nc2ccccc21	-5	-1	-8	103	7	22*
COc1ccc(CCNC(=O)C2CCCN(S(=O)(=O)c3cc(C)ccc3OC)C2)cc1OC (stereo unspecified)	3	-2	5	99	6	9
COc1cc2c(cc1OC)C(c1ccc(-c3ccc(Cl)cc3Cl)o1)=NCC2	1	-36*	2	89	5	1
CCN(CC(=O)Nc1ccc(NC(C)=O)cc1)C(=O)/C=C/c1ccc(C)o1	4	x	4	79	3	-11
O=C1NC(Cc2ccc(O)cc2)c2nc3ccc(Br)cc3c(=O)n2-c2ccc(Cl)cc21 (stereo unspecified)	x	x	x	90	-2	5
CC1CCCN(c2nc3ccccc3nc2C(C#N)S(=O)(=O)c2cccs2)C1 (stereo unspecified)	22	-50*	18	99	9	3
COc1ccc(NC(=O)COc2ccccc2C(=O)NCC(c2ccccc2)N(C)C)cc1Cl (stereo unspecified)	6	0	4	106	2	8
Cc1ccc(C2(C)NC(=O)N(CC(=O)NNC(=O)c3ccccc3F)C2=O)cc1 (stereo unspecified)	4	x	2	97	3	21*
Cc1cc(F)ccc1S(=O)(=O)NCC(c1cccnc1)N1CCc2ccccc21 (stereo unspecified)	3	0	0	86	-4	-2
Cc1ccc(C)c(S(=O)(=O)N2CCN(C(=O)[C@H](Cc3ccccc3)NC(=O)c3ccco3)CC2)c1	x	x	x	95	-3	3
CCOC(=O)C1C(=O)CC(C)(O)C(C(=O)OCC)C1c1ccc2c(c1)OCO2 (stereo unspecified)	1	-1	-7	77	1	178*
SMILES	Bcl-xL primary	MEX-5 binding	MCL1-BIM inh	CR mimetic SO	GLD-1 RNA inh	LANA-H2B inh
CCn1c2ccccc2c2cc(NC(=O)c3coc(=O)c(Br)c3)ccc21	-17	u	-31	102	-13	20*
CCC(=O)CN(Cc1cc(OC)ccc1OC)S(=O)(=O)c1ccccc1Br	x	x	x	109	x	x
CCN(C(=O)COC(=O)c1cc(Cl)ccc1OC)c1c(N)n(Cc2ccccc2)c(=O)[nH]c1=O	7	x	9	104	4	39*
COc1ccc(/C=C2\C(=O)NC(=S)N2C(=O)c2ccc(C)cc2)cc1	-29	-26*	-53	91	-24	-5
C=C(C)CCC(C)N1CCC(n2nccc2NC(=O)CCOc2ccccc2)CC1 (stereo unspecified)	14	-14	16	108	3	3
O=C(NNC(=O)c1cc(Cl)ccc1O)c1cccc(S(=O)(=O)N2CCOCC2)c1	9	-27*	12	114	3	2
CCn1c(C)nc2cc(OC)ccc21	6	-2	2	110	3	1
CCOC(=O)N1CCC2(CC1)C(C#N)=C(N)Oc1c2sc2nc(C)cc(C)c12	2	-2	-2	111	-1	0
CCCNC(=O)CCn1nc(-c2ccc(C)cc2)c2ccccc2c1=O	34*	1	0	91	1	-1
CC(=NCCc1c(C)[nH]c2ccc(OC(F)(F)F)cc12)C1=C(O)CC(c2ccccc2)CC1=O (stereo unspecified)	7	x	6	65*	6	-2
CCOC(=O)N1CCN(S(=O)(=O)c2ccc(C(=O)Nc3nnc(C4CC4)o3)cc2)CC1	7	0	7	96	-4	-7
COc1cccc(/C(O)=C/c2nc3ccc(C(=O)NCCc4ccc(Cl)cc4)cc3[nH]c2=O)c1	x	-49*	x	x	x	x
CCCN1CCCc2cc(CN)ccc21	108*	-60*	127*	121	46*	4
Cc1cc(O)c(C(C)C)cc1N=C1CSC(=O)N1	40*	u	39	101	30	-1
Cc1cc(SCC(=O)OCC(=O)N2CCN(C(=O)c3ccco3)CC2)c(C)cc1Br	-1	-5	4	114	-9	-6
CCN(CC(=O)Nc1ccc2c(c1)OCCO2)C(=O)c1ccc([N+](=O)[O-])s1	9	x	11	168	5	3
O=C(CCNS(=O)(=O)c1ccc(F)c(F)c1)NCCN1CCOCC1	x	x	x	101	8	0
COc1ccc(N2CCN(C(=O)C3CCCN(S(=O)(=O)c4ccc(C)cc4)C3)CC2)cc1 (stereo unspecified)	-2	-1	-1	92	-3	26*
CCCCCCc1c(O)c2ccccc2[nH]c1=O	7	-2	0	102	1	3
CN(CC(=O)Nc1c(Cl)cccc1Cl)C(=O)C1=COCCO1	1	-1	-5	99	4	-3
Cc1ccc(C2=CC(c3cccs3)n3nnnc3N2)cc1 (stereo unspecified)	5	-1	6	97	9	23*
Cc1cc(C)cc(N(CC(=O)NC2CCCC2)C(=O)CNC(=O)c2cccs2)c1	3	1	4	115	4	15
O=C1CN(C(=O)CN2CCCC2)C(c2ccccc2)c2cc(Br)ccc2N1 (stereo unspecified)	6	1	4	81	-5	-2
